In PubChem BioAssay AID651640 (Broad Institute, 2012):
The campaign covered roughly 350,000 compounds. About 6,000 (1.7%) were called active. Not shown: some 5% with an inconclusive outcome. This is one part of a sample in which actives are shown more often than they occur. Cut-off read from the data, not from the text of the source: active = CPE inhibition above about 20% (passing the limit was not always enough); inconclusive = no clear call, values can overlap the other calls; tested in BHK-21 cells.

Test: inhibitors of DENV2 cytopathic effect, primary screen, cell-based, plate reader, single concentration (AID 651640);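 note: 0% = median of neutral control wells and 100% = median of positive control wells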
Details: DENV2-infected cells, cytopathic effect rescue, at 9.99 µM, stronger effect = higher value

CPE inhibition, inactive:
CC(C)(O)C#Cc1ccc([C@H]2[C@@H](CO)N3CCCCN(C(=O)c4ccncc4)C[C@H]23)cc1 0.094%
COc1cccc(NC(=O)CN(C)CC(=O)Nc2ccc3c(c2)CCC3)c1 4.15%
COc1cccc(S(=O)(=O)N(C)C[C@@H]2Oc3cc(C4=CCCCC4)ccc3S(=O)(=O)N([C@H](C)CO)C[C@H]2C)c1 2.02%
CCc1nc2c(OCCOc3ccccc3)cccn2c1N(C)C(=O)c1ccc(OC)cc1 -6.78%
CCCC#Cc1ccc([C@@H]2[C@@H](CO)N3C(=O)CN(C(=O)c4ccncc4)C[C@@H]23)cc1 0.156%
CN(C)C(=O)c1ccc(-c2ccc([C@@H]3[C@@H](CO)N4CCCCN(Cc5cncnc5)C[C@@H]34)cc2)cc1 5.96%
COC(=O)C[C@@H]1CC[C@@H]2[C@H](COc3ccc(NS(=O)(=O)c4ccccc4F)cc3C(=O)N2C)O1 1.86%
CCCN(C)C[C@H]1Oc2ncc(-c3ccccc3OC)cc2C(=O)N([C@H](C)CO)C[C@@H]1C 14.5%
C[C@@H]1CCCCO[C@@H](CN(C)S(C)(=O)=O)[C@H](C)CN([C@@H](C)CO)C(=O)c2cc(NC(=O)Nc3ccc4c(c3)OCO4)ccc2O1 12.2%
O=C(Nc1cccc(Cl)c1)N1C[C@@H]2[C@H](c3ccccc31)[C@H](CO)N2Cc1ccncc1 -4.1%
C[C@H](CO)N1C[C@H](C)[C@@H](CN(C)S(=O)(=O)c2cccs2)Oc2ccc(NC(=O)Nc3ccc(C(F)(F)F)cc3)cc2CC1=O 3.14%
CCCNC(=O)N1CC2(C1)[C@H](c1ccccc1)[C@@H](CO)N2C(=O)C1CC1 16.7%
C[C@@H]1CN([C@@H](C)CO)C(=O)c2cc(N(C)C)ccc2O[C@@H](C)CCCCO[C@@H]1CN(C)C(=O)CCC(F)(F)F 5.58%
CN1OC[C@@H]2CN(C(=O)c3cccc4ccccc34)[C@H](c3ccc(N4CCCCC4)cc3)C[C@@H]21 1.89%
C[C@H](CO)N1C[C@H](C)[C@H](CN(C)Cc2ccc(-c3ccccc3)cc2)Oc2ccc(NS(=O)(=O)c3ccccc3)cc2C1=O 0.672%
C[C@@H]1CN([C@H](C)CO)C(=O)Cc2cc(NC(=O)C3CC3)ccc2O[C@H]1CN(C)Cc1ccc(Cl)c(Cl)c1 -2.59%
O=C(NCc1ccccc1Cl)[C@H]1[C@H](CO)[C@H]2Cn3c(cccc3=O)[C@H]2N1C(=O)C1CCC1 -3.74%
O=C(N[C@H]1CC[C@H](CCn2cc(-c3ccccc3F)nn2)O[C@@H]1CO)c1ccc2c(c1)OCO2 6.43%
COCC(=O)N1CC(=O)N2[C@H](C1)[C@@H](c1ccc(C#Cc3cccc(OC)c3)cc1)[C@@H]2CO -1.66%
C[C@H]1CCCCO[C@@H](CN(C)Cc2ccc3c(c2)OCO3)[C@@H](C)CN([C@@H](C)CO)C(=O)c2cc(NC(=O)c3ccccc3)ccc2O1 -5.55%
CC(C)CC#Cc1ccc2c(c1)O[C@H](CN(C)C(=O)CC1CC1)[C@@H](C)CN([C@@H](C)CO)S2(=O)=O 0.266%
CCOC(=O)C(Cc1ccccc1)NC(=O)CCC(=O)c1ccc(OC)cc1 (stereo not drawn) -0.51%
COc1ccc(NC(=O)N(C)C[C@H]2OCCCC[C@@H](C)Oc3ccc(NC(=O)c4ccncc4)cc3C(=O)N([C@@H](C)CO)C[C@H]2C)cc1 4.05%
COCC(=O)N(C)C[C@@H]1Oc2ncc(C#C[C@H](C)O)cc2C(=O)N([C@@H](C)CO)C[C@@H]1C -2.59%
Cn1cnc(CCNC(=O)C[C@H]2CC[C@H]3[C@@H](COC[C@H](O)CN3C(=O)C3CCCC3)O2)c1 -0.992%
CCCCNc1c(-c2cccc(Sc3ccc(OC)cc3)c2)nc2ccccn12 -17.2%
C[C@@H]1CCCCO[C@H](CN(C)Cc2ccccc2)[C@H](C)CN([C@@H](C)CO)C(=O)c2cc(NC(=O)Nc3cccc4ccccc34)ccc2O1 -25.3%
Cc1ccc(C(=O)Oc2ccc(C(=S)N3CCOCC3)cc2)cc1 12.3%
O=C(Nc1ccc(C(F)(F)F)cc1)N[C@@H]1CC[C@H](CCNC(=O)c2ccccc2F)O[C@@H]1CO 5.46%
COc1ccc(S(=O)(=O)N(C)C[C@@H]2OCCCC[C@@H](C)Oc3ccc(NC(=O)CCCN(C)C)cc3C(=O)N([C@@H](C)CO)C[C@@H]2C)cc1 0.066%
COc1cccc(S(=O)(=O)N(C)C[C@@H]2Oc3ncc(-c4cccc(C(=O)N(C)C)c4)cc3C(=O)N([C@H](C)CO)C[C@@H]2C)c1 9.65%
COc1ccccc1NC(=O)N[C@H]1CC[C@@H](CC(=O)NCc2ccc(Cl)c(Cl)c2)O[C@H]1CO -2.11%
CC(C)NC(=O)N(C)C[C@H]1Oc2c(NC(=O)Nc3ccc(F)cc3)cccc2C(=O)N([C@@H](C)CO)C[C@@H]1C 10.9%
C[C@@H]1CN([C@@H](C)CO)C(=O)c2cc(NC(=O)Nc3ccc(C(F)(F)F)cc3)ccc2O[C@@H](C)CCCCO[C@H]1CN(C)C(=O)CCCN(C)C -0.11%
C[C@H](CO)N1C[C@H](C)[C@@H](CN(C)C(=O)Nc2ccc3c(c2)OCO3)OCCCC[C@H](C)Oc2ccc(NC(=O)Nc3ccc4c(c3)OCO4)cc2C1=O 0.76%
C[C@H]1CN([C@@H](C)CO)C(=O)c2cccc(NC(=O)c3ccncc3)c2O[C@@H]1CN(C)C -3.46%
COc1ccccc1C#Cc1ccc([C@H]2[C@H](CO)N3CCCCN(C(=O)C4CCC4)C[C@@H]23)cc1 -8.41%
C[C@H]1CN([C@@H](C)CO)C(=O)c2cccc(NC(=O)Nc3ccc(F)cc3)c2O[C@@H]1CN(C)C(=O)Nc1ccc2c(c1)OCO2 -3.44%
Cn1cnc(S(=O)(=O)N2C[C@H](O)COC[C@@H]3O[C@H](CC(=O)NCc4cccc(F)c4)CC[C@H]32)c1 -0.815%
O=C(C[C@H]1C[C@H]2c3cc(NC(=O)Nc4ccccc4)ccc3O[C@H]2[C@H](CO)O1)NC1CCCC1 16.7%
C[C@@H]1CN([C@H](C)CO)C(=O)c2cccc(NC(=O)Nc3cccc4ccccc34)c2O[C@@H]1CN(C)C(=O)Nc1cccc2ccccc12 4.21%
O=C(O)c1ccccc1-c1cccc2nncn12 -0.993%
C[C@@H]1CN([C@@H](C)CO)C(=O)c2cc(NC(=O)Nc3cccc4ccccc34)ccc2O[C@@H]1CN(C)C(=O)NC1CCCCC1 -3.76%
O=C(C[C@@H]1CC[C@@H](NS(=O)(=O)c2ccccc2)[C@H](CO)O1)NCc1ccc(Cl)c(Cl)c1 3.78%
CCc1cccc(NC(=O)O[C@H]2[C@H](OC(=O)Nc3ccccc3-c3ccccc3)[C@H](OC(=O)Nc3ccccc3-c3ccccc3)[C@@H](OC)O[C@@H]2CO)c1 1.23%
CC1(C)S[C@@H]2[C@H](NC(=O)COc3ccccc3)C(=O)N2C1C(=O)OCc1ccccc1 (stereo partly drawn) 9.26%
CC(C)NC(=O)N1C[C@@H]2[C@H](c3ccccc31)[C@H](CO)N2C(=O)C1CCCC1 -6.09%
O=C(C[C@@H]1CC[C@@H]2[C@H](COC[C@H](O)CN2Cc2ccc(F)cc2)O1)NCc1ccncn1 19.2%
CN1c2ccc(-c3ccc(C#N)cc3)cc2[C@@H]2[C@@H](CCN2C(=O)C2CCCCC2)[C@H]1CO -20.7%
CO[C@@H]1CN(C)C(=O)c2ccc(NS(=O)(=O)c3cccc(C)c3)cc2OC[C@@H](C)NC[C@H]1C 10.6%
C/C=C/c1ccc([C@@H]2[C@@H](CO)N(C(C)=O)[C@H]2CN(C)C(=O)CN(C)C)cc1 8.38%
C[C@@H]1CN([C@H](C)CO)C(=O)c2cccc(NC(=O)Nc3ccc(F)cc3)c2O[C@@H]1CN(C)C(=O)Nc1ccc(C(F)(F)F)cc1 2.25%
C[C@@H]1CCCCO[C@@H](CN(C)Cc2ccc3c(c2)OCO3)[C@@H](C)CN([C@@H](C)CO)C(=O)c2cc(NC(=O)Nc3ccccc3)ccc2O1 -0.739%

CPE inhibition, active:
C[C@@H]1CCCCO[C@H](CN(C)S(=O)(=O)c2cccs2)[C@H](C)CN([C@H](C)CO)C(=O)c2cc(NC(=O)c3ccccc3)ccc2O1 56.2%
COc1ccc(-c2cc(NC=O)c3ncc(-c4cc(OC)c(OC)c(OC)c4)n3c2)c(OC)c1 42.3%
CCOc1ncccc1C(=O)NNC(=O)c1cccc(S(=O)(=O)Nc2ccccc2OC)c1 23.7%
CO[C@H]1CN(C)C(=O)c2cc(NC(=O)c3nc4ccccc4s3)ccc2OC[C@H](C)N(Cc2cccnc2)C[C@@H]1C 21.1%
COc1ccc2c3c([nH]c2c1)[C@@H](CO)N(C(=O)C1CC1)CC31CCN(Cc2nccs2)CC1 25.2%
C[C@@H]1CN([C@@H](C)CO)C(=O)c2cccc(NS(=O)(=O)c3ccc(F)cc3)c2O[C@@H]1CN(C)Cc1ccc(C(=O)O)cc1 49.4%
Cc1ccc(C(=O)C(=S)N2CCOCC2)cc1 41.4%
CCCCc1nc2cc(C(=O)NCCc3cnn(C)c3)ccc2o1 36%
CCCN(C)C[C@@H]1Oc2ncc(-c3ccccc3F)cc2C(=O)N([C@@H](C)CO)C[C@@H]1C 38.8%
Cc1ccc(-c2ccc(CN3C(C)C(=O)N(Cc4cn(CCC5OCCCO5)nn4)CCS3(=O)=O)cc2)cc1 (stereo not drawn) 86.5%
CCOc1ccc(C(=O)Nc2ccc(CN3CCOCC3)cc2)cc1Cl 29.8%
Cc1ccc(CN2CCCOCCS2(=O)=O)cc1 40.2%
CCCNC(=O)C[C@H]1CC[C@H]2[C@@H](COC[C@H](O)CN2C(=O)Nc2c(C)noc2C)O1 40.9%
CS(=O)(=O)N1[C@H](C#N)[C@H](c2ccc(C#CC3CCCC3)cc2)[C@H]1CO 28.9%
C[C@H](CO)N1C[C@H](C)[C@H](CN(C)Cc2ccc(C(F)(F)F)cc2)Oc2ccc(NC(=O)CCCCCC(=O)Nc3ccccc3N)cc2CC1=O 30.6%
